# Where “and” joins values, the source holds several entries; their conditions need not be identical. Equal values may be shown once. Calls of active or inactive are those of the source.
# Columns and labels:
# [1] = test system: PRMT1 (protein arginine N-methyltransferase 1); assay: small molecules binding arginine methyltransferase PRMT1 – biochemical, small-molecule microarray, 635 nm fluorescence, primary screen (AID 1088); conditions: higher = more signal;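 note: binding of Prmt1 protein to compounds spotted on small-molecule microarray slides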
# [2] = growth effects on S. cerevisiae YJM789 – YJM789 clinical isolate, OD600, 24 h, basal, primary screen (AID 1089); conditions: higher = more signal, called active from +8 up or from −8 down;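 note: growth of clinical yeast isolate S. cerevisiae YJM 789 seeded 1000 cells per well; test concentration not given here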
# [3] = S. pombe growth modifiers, basal conditions – strain 972, OD600, 24 h, no modulator, primary screen (AID 1090);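 note: basal condition with compound alone and no growth modifier present; test concentration not given here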; conditions: S. pombe 972 growth, higher = more signal, called active from +8 up or from −8 down
# [4] = budding yeast growth modifiers under rapamycin – strain BY4716, OD600, 96 h, primary screen (AID 1091); note: test concentration not given here; conditions: S. cerevisiae BY4716 + rapamycin, higher = more signal, called active from +8 up or from −8 down
# [5] = biological target: Torsin-1A-interacting protein 2 (Homo sapiens) (UniProt Q8NFQ8); assay: small molecules binding lysate-expressed LULL1 – cell lysate, human LULL1 lysate, 635/667 nm fluorescence, primary screen (AID 1092); conditions: small-molecule microarray, hLULL1 lysate binding, 635 nm fluorescence; higher = more signal;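 note: probe is lysate of COS7 cells overexpressing human LULL1; score merges per-feature 667 nm fluorescence with signal-to-noise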
# [6] = optical density change of DRC41 E. coli – strain DRC41, OD650, 24 h, E. coli filamentation project, primary screen (AID 1093);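 note: MC1000 strain lacking acrAB efflux and sulA so SOS filamentation is blocked; test concentration not given here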; conditions: E. coli DRC41 growth, higher = more signal, called active from +8 up or from −8 down
# [7] = probe aLefty2 binding to arrayed compounds – biochemical, biotinylated probe, 635/667 nm fluorescence, primary screen (AID 1094); conditions: small-molecule microarray, higher = more signal;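 note: score merges spot fluorescence near 667 nm with spot signal-to-noise ratio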
# [8] = test system: Noggin (protein binding on small-molecule microarray); assay: small molecules binding Noggin protein – biochemical, 635/667 nm fluorescence, primary screen (AID 1095); conditions: 635 nm fluorescence, higher = more signal;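 note: score merges 667 nm feature fluorescence with signal to noise over triplicate slides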
# [9] = biological target: Neurogenic locus notch homolog protein 3 (Homo sapiens) (UniProt Q9UM47); assay: small molecules binding NOTCH3 protein – biochemical, 635/667 nm fluorescence, primary screen (AID 1096); conditions: small-molecule microarray, 635 nm fluorescence, higher = more signal
# [10] = probe aEGFR binding to arrayed compounds – biochemical, biotinylated probe, 635/667 nm fluorescence, primary screen (AID 1097); conditions: small-molecule microarray, higher = more signal;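 note: probe is a biotinylated anti-EGFR antibody binding compounds printed on slides; score combines fluorescence near 667 nm and signal to noise of each spot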
# [11] = test system: Plasmodium falciparum Sir2 (PF13_0152, Sir2A); assay: Plasmodium falciparum Sir2A binding compounds – biochemical, small-molecule microarray, 635 nm fluorescence, primary screen (AID 1098); conditions: fluorescence 635 nm, higher = more signal;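 note: score merges spot fluorescence intensity with its signal-to-noise ratio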
# [12] = probe aDKK1 binding to arrayed compounds – biochemical, biotinylated probe, 635/667 nm fluorescence, primary screen (AID 1099); conditions: small-molecule microarray, higher = more signal;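 note: score merges 667nm spot fluorescence with signal to noise across triplicate slides; reference of the scale not given here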
# [13] = probe aCHRDL2 binding to arrayed compounds – biochemical, biotinylated probe, 635/667 nm fluorescence, primary screen (AID 1100); conditions: small-molecule microarray, higher = more signal
# [14] = change in splice reporter luminescence, either direction, cell-based, HEK293, spliceosome inhibition project, primary screen (AID 1101); conditions: HEK293 splicing luciferase reporter, 24 h, higher = more signal, called active from +8 up or from −8 down;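 note: HEK293 cells carrying a splicing-competent luciferase reporter gene; test concentration not given here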
# [15] = biological target: Fibroblast growth factor 10 (Homo sapiens) (UniProt O15520); assay: compounds binding fibroblast growth factor 10 – biochemical, small-molecule microarray, 635 nm fluorescence, primary screen (AID 1102); conditions: FGF10 binding, fluorescence 635 nm, higher = more signal
# [16] = test system: glycogen synthase kinase-3 (GSK3A per assay name; protocol says GSK3B); assay: compounds binding glycogen synthase kinase-3 – biochemical, small-molecule microarray, 635 nm fluorescence, GSK3A, primary screen (AID 1103); conditions: fluorescence 635 nm, higher = more signal; note: the record names both GSK3A and GSK3B
# [17] = biological target: Epidermal growth factor receptor (Homo sapiens) (UniProt P00533); assay: compounds binding epidermal growth factor receptor – biochemical, small-molecule microarray, 635 nm fluorescence, primary screen (AID 1104); conditions: EGFR binding, higher = more signal;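 note: score merges 667 nm emission intensity with spot signal to noise over triplicate slides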
# [18] = biological target: Follistatin-related protein 3 (Homo sapiens) (UniProt O95633); assay: compounds binding follistatin-related protein 3 – biochemical, small-molecule microarray, 635 nm fluorescence, primary screen (AID 1105); conditions: FSTL3 binding, higher = more signal;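 note: score merges emission near 667 nm and signal to noise per printed spot across three slides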
# [19] = biological target: Dickkopf-related protein 1 (Homo sapiens) (UniProt O94907); assay: small molecules binding DKK1 protein – biochemical, small-molecule microarray, 635 nm fluorescence scan, primary screen (AID 1106); conditions: higher = more signal;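 note: score merges emission near 667 nm with signal to noise over three replicate slides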
# [20] = test system: Inhibin beta A chain (activin A); assay: small molecules binding activin A – biochemical, small-molecule microarray, 635 nm fluorescence scan, primary screen (AID 1107); conditions: INHBA, higher = more signal;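 note: mouse activin A protein probed at 4.33 µg/mL on printed slides; score merges bound-protein fluorescence near 667 nm with spot signal-to-noise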
# Follistatin-related protein 3 (Homo sapiens), sequence (O95633 whole entry, looked up): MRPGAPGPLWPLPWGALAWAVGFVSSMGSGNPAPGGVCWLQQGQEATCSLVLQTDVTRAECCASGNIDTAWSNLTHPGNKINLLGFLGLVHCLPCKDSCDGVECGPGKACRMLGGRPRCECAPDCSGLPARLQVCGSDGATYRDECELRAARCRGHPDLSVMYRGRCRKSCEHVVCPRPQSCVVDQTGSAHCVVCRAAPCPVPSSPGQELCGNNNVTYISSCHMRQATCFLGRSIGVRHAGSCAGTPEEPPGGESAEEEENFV
# Fibroblast growth factor 10 (Homo sapiens), sequence (O15520 whole entry, looked up): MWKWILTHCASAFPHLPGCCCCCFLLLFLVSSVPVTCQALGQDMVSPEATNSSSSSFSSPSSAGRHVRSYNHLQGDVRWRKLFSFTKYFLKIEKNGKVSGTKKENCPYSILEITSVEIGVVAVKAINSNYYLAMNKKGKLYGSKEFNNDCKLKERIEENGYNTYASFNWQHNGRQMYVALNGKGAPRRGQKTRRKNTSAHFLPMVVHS
# Dickkopf-related protein 1 (Homo sapiens), sequence (O94907 whole entry, looked up): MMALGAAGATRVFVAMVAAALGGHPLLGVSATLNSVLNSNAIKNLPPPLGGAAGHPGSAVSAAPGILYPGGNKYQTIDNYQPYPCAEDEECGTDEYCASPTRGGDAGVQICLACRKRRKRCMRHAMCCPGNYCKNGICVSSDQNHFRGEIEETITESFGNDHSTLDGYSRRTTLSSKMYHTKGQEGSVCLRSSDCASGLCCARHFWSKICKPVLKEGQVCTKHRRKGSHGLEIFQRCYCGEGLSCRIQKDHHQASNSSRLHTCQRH
# Torsin-1A-interacting protein 2 (Homo sapiens), sequence (Q8NFQ8 whole entry, looked up): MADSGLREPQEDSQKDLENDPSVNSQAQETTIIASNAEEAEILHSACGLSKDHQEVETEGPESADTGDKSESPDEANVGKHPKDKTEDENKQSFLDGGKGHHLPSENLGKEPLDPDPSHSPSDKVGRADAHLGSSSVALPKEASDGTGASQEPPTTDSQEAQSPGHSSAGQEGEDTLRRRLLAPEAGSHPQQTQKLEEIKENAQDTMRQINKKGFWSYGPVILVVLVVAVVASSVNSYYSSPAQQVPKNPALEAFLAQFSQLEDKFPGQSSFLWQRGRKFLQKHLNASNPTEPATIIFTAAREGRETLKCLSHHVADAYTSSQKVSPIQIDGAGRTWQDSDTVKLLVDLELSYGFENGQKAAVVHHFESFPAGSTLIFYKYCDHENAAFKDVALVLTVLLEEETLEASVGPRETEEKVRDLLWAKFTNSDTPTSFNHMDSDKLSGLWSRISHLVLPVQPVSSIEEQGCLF
# Epidermal growth factor receptor (Homo sapiens), sequence (P00533 whole entry, looked up): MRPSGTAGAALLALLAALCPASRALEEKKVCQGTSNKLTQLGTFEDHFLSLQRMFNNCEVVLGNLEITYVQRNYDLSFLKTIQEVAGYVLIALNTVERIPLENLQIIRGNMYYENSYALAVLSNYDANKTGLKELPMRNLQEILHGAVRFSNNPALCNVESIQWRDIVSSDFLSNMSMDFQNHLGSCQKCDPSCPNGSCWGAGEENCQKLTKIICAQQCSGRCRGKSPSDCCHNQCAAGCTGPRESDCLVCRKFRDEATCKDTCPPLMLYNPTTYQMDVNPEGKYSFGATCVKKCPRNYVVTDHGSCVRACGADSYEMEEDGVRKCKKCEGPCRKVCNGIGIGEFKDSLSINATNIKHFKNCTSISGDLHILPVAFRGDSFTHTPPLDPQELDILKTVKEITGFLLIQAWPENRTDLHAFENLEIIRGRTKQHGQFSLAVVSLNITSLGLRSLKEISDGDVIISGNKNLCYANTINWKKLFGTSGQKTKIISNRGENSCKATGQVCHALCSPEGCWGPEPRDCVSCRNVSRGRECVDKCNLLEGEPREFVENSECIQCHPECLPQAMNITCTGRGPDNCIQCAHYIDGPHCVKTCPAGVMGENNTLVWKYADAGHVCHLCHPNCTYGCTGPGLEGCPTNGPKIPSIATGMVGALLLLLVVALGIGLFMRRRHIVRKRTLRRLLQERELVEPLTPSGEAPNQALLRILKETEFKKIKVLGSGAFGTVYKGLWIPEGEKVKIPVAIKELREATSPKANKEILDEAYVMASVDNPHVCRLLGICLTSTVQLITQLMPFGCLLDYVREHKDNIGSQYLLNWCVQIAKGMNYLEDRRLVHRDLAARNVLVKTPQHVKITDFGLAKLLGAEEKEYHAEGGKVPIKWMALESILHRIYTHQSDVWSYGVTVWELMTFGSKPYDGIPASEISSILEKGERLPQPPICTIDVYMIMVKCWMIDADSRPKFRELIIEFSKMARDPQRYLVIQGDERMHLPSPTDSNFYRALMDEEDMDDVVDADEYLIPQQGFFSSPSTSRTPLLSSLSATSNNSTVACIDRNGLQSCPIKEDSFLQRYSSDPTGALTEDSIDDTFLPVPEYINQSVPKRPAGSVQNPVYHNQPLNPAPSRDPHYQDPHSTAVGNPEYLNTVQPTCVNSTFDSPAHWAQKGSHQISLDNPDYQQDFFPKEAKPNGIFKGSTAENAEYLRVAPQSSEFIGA
# Neurogenic locus notch homolog protein 3 (Homo sapiens), sequence (Q9UM47 whole entry, looked up): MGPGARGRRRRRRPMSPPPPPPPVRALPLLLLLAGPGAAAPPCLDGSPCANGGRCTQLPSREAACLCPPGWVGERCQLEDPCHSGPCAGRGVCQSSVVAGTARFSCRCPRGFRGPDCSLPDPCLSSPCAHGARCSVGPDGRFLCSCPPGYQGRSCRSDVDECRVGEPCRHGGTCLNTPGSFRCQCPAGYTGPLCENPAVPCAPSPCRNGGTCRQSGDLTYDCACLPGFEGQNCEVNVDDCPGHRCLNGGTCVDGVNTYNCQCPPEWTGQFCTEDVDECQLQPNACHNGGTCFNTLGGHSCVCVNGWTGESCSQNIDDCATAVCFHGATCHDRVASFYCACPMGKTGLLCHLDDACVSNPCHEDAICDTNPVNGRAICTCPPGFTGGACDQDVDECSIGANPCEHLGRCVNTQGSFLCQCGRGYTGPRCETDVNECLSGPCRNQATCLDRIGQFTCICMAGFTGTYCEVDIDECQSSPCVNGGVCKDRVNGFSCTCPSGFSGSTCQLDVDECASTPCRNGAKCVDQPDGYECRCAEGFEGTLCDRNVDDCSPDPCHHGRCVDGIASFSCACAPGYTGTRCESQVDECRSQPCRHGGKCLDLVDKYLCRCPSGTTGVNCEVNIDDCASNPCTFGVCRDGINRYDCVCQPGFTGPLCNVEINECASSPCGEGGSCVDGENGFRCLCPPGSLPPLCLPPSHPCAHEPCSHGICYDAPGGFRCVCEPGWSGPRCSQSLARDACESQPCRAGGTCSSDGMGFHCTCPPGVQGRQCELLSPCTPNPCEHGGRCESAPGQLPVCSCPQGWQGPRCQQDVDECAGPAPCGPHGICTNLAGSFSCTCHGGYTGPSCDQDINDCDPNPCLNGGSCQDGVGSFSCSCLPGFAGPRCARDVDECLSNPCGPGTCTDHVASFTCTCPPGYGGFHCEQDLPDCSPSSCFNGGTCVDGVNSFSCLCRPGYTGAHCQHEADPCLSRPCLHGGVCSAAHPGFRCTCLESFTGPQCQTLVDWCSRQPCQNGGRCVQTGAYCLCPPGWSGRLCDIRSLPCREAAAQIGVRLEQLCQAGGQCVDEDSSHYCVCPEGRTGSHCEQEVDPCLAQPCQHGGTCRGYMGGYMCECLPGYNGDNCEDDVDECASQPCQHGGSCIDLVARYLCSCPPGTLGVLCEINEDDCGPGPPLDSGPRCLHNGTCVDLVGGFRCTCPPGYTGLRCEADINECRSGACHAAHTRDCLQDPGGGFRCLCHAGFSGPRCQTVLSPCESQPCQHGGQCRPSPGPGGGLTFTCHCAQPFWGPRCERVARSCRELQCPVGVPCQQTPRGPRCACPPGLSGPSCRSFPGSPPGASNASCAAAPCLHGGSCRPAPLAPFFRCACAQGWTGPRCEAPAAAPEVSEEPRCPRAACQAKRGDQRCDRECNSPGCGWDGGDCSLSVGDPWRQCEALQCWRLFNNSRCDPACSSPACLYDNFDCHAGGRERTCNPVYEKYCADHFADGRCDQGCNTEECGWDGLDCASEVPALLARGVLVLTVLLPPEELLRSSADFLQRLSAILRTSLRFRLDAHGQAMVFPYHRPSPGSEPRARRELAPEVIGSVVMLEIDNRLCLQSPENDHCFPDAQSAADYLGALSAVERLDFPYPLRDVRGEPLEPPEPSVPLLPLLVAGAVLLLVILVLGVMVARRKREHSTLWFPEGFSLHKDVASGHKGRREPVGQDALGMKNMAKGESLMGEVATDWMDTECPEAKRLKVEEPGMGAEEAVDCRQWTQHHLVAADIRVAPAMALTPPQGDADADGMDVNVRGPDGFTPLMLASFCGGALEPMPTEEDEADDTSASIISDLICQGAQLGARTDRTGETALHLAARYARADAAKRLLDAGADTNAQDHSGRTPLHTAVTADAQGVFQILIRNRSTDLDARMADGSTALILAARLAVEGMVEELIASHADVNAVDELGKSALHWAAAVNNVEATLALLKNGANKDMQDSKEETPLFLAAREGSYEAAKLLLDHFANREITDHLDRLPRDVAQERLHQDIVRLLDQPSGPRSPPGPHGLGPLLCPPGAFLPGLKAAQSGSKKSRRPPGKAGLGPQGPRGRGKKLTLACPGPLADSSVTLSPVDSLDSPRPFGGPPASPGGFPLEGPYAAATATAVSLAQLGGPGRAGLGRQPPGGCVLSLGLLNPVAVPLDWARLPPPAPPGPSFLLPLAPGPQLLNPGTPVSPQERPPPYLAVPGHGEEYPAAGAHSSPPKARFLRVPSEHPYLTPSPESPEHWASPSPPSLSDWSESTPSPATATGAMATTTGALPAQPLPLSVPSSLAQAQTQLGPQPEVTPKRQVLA
SMILES,composite z-score [1],z-score [2],z-score [3],z-score [4],composite z-score [5],z-score [6],composite z-score [7],composite z-score [8],composite z-score [9],composite z-score [10],composite z-score [11],composite z-score [12],composite z-score [13],z-score [14],composite z-score [15],composite z-score [16],composite z-score [17],composite z-score [18],composite z-score [19],composite z-score [20]
C=CCN(Cc1ccccc1)C(=O)C1N(c2c(Cl)cccc2CO)C(=O)C2C(C(=O)O)C3C=CC21O3 (stereo not given),-1.44 and -1.17,-3.28 (inactive) and 1.06 (inactive),-0.875 (inactive) and -0.0197 (inactive),-1.39 (inactive) and 0.236 (inactive),-1.2 and -1.34,3.06 (inactive) and 1.29 (inactive),-0.114 and 0.0686,-2.68 and -3.18,-2.25 and -1.57,-0.21 and -0.395,-1.57 and -0.0019,0.059 and 0.175,0.845 and 1.19,-2.02 (inactive) and -0.804 (inactive),-0.944 and -1.32,-1.84 and -1.45,-1.91 and -1.77,-1.61 and -2.46,-2.28 and -1.9,-0.934 and -2.5
C=CCN(C(=O)C1N(CCCCCCO)C(=O)C2C(C(=O)O)C3C=CC21O3)c1ccc(OC)cc1 (stereo not given),-0.176 and -1.86,-0.943 (inactive) and -0.7 (inactive),-2.12 (inactive) and -1.62 (inactive),-1.2 (inactive) and -0.708 (inactive),3.53 and 3.04,2.3 (inactive) and 1.01 (inactive),0.259 and 0.337,-2.89 and -3.12,-0.602 and -1.35,-0.267 and -0.241,1.04 and -1.32,0.0787 and 0.332,1.27 and 1.18,-1.67 (inactive) and -0.118 (inactive),-0.791 and -1.26,-0.329 and -0.852,-2.79 and -2.32,-2.58 and -1.84,-2.84 and -2.35,-1.71 and -1.78
COC(=O)c1c2oc(c1C(=O)OC)C(=O)N[C@@H](Cc1ccccc1)Cn1cc(nn1)C1(CCCCC1)NC(=O)N[C@H](CO)CC2,1.43 and 0.951,0.168 (inactive) and 0.611 (inactive),-0.79 (inactive) and -0.186 (inactive),-0.427 (inactive) and -0.2 (inactive),2.52 and 0.978,2.09 (inactive) and 1.21 (inactive),0.558 and 0.72,1.57 and 0.416,0.971 and 0.57,0.0408 and -0.0697,0.582 and 0.45,0.407 and -0.327,-0.287 and -0.366,-0.55 (inactive) and -1.56 (inactive),1.16 and 0.505,0.86 and 0.41,0.158 and 0.198,0.794 and 0.388,0.749 and 0.194,0.728 and -0.0236
C=CCN(CCCCC)C(=O)C(c1cccs1)N(C(=O)/C=C\C(=O)O)c1ccc(CCO)cc1 (stereo not given),0.275 and -0.0988,0.472 (inactive) and 0.0638 (inactive),-0.265 (inactive) and 0.206 (inactive),0.499 (inactive) and 0.494 (inactive),1.64 and 0.636,0.295 (inactive) and -0.109 (inactive),-0.254 and -0.0927,-1.9 and -1.27,-1.01 and -1.02,-0.309 and -0.313,0.274 and 0.158,-0.273 and -0.247,0.748 and 0.789,0.748 (inactive) and 0.709 (inactive),-1.8 and -1.08,-1.01 and -0.785,-1.79 and -1.62,-1.87 and -1.55,-2.83 and -1.55,-2.66 and -1.26
CCN1C(=O)[C@H]2[C@H]3[C@H](O)[C@H](O)CC(=NNC(=O)OCc4ccc(OC)cc4)[C@H]3CC[C@H]2C1=O,0.0536,0.523 (inactive),-0.312 (inactive),0.41 (inactive),0.677,-0.17 (inactive),0.656,-0.283,-0.143,0.0004,0.182,1.55,1.27,-0.324 (inactive),0.178,-0.152,-0.698,0.0229,-0.819,0.0193
O=C1NC(=O)C2C1C=CC(C(O)c1ccc([N+](=O)[O-])cc1)N2Nc1ccc(Cl)cc1Cl (stereo not given),0.551 and 0.395,-1.44 (inactive) and -1.78 (inactive),-1.46 (inactive) and -1.07 (inactive),-0.923 (inactive) and -0.888 (inactive),3.3 and 3.03,0.33 (inactive) and 0.728 (inactive),0.127 and 0.386,-0.142 and -0.311,0.843 and 0.588,0.0661 and -0.102,0.59 and 0.0889,-0.0543 and 1.09,0.765 and 0.824,-1.06 (inactive) and -1.49 (inactive),0.945 and 0.229,0.0563 and 0.737,0.0939 and -0.12,0.272 and 0.132,0.0264 and -0.297,1.13 and 1.31
C=CCN(C(=O)C(c1cccs1)N(C(=O)/C=C\C(=O)O)C(C)(C)CO)c1ccc(OC)cc1 (stereo not given),-0.771 and -0.469,-2.87 (inactive) and -2.15 (inactive),-2.09 (inactive) and -2.05 (inactive),-2.57 (inactive) and -1.07 (inactive),2.03 and -0.628,3.5 (inactive) and 2.82 (inactive),0.388 and -0.0519,-1.23 and -1.8,-1.37 and -0.484,-0.24 and -0.151,1.39 and -1.69,-0.117 and -0.0312,0.599 and 0.476,-2.61 (inactive) and -1.39 (inactive),-0.477 and -0.869,-0.41 and -0.514,-0.869 and -2.11,-1.4 and -1.37,-0.789 and -0.497,-1.07 and -0.761
CC(C)=NOCc1ccc(-c2cn([C@@H]3COC[C@H]3O)nn2)cc1,-0.253,0.279 (inactive),0.132 (inactive),-0.738 (inactive),0.226,0.484 (inactive),0.0434,0.485,-0.328,-0.0025,-0.257,-0.123,-0.764,1.04 (inactive),0.506,0.114,0.309,0.273,0.455,0.147
